In PubChem BioAssay (EPA / NIEHS) one finds outcome and AC50 data, which are given here for 40 compounds.

Active and inactive are the calls of the source. Rule for the calls: active = hit-call score of the fitted dose curve at least 0.9, where 1 is the maximum; inactive = score below 0.9.

A short description of this experiment: ATG_M_19_CIS: Attagene CIS-FACTORIAL HepG2 Assay for M19 Transcription Factor (Internal Marker) (AID 2282939). Particulars: HepG2 Attagene CIS-FACTORIAL M19 internal marker reporter; actives raise or lower the signal. The protocol:
ATG_CIS is a cell-based, multiplexed-readout assay that uses HepG2, a human liver cell line, with measurements taken at 24 hours after chemical dosing in a 24-well plate.ATG_M_19_CIS is one of 52 assay component(s) measured or calculated from the ATG_CIS assay. It is designed to make measurements of mRNA induction, a form of inducible reporter, as detected with fluorescence intensity signals by Reverse transcription polymerase chain reaction (RT-PCR) and Capillary electrophoresis technology.Data from the assay component ATG_M_19_CIS was analyzed into 1 assay endpoint. This assay endpoint, ATG_M_19_CIS, was analyzed with bidirectional fitting relative to DMSO as the negative control and baseline of activity. Using a type of inducible reporter, measures of mRNA for gain or loss-of-signal activity can be used to understand the background control at the transcription factor-level as they relate to the gene . Furthermore, this assay endpoint can be referred to as a secondary readout, because this assay has produced multiple assay endpoints where this one serves a background control function. To generalize the intended target to other relatable targets, this assay endpoint is annotated to the background measurement intended target family, where the subfamily is internal marker.
Human liver HepG2 cells are transiently transfected with multiple reporter transcription units (MRTUs) in 6-well plates using FuGene 6 reagent (Roche; 3 ml FuGene/1 mg DNA). The MRTU constructs are regulated by a cis-regulating element (promoter). […] A major difference between the CIS and TRANS system is that in CIS activities of endogenous TFs are measured, whereas the TRANS assay evaluates changes in activities of exogenous, chimeric NR-Gal4 proteins. […] At the end of 24 hour incubation, total RNA was isolated using TriZol reagent (Invitrogen). The isolated RNA is then reverse-transcribed using oligo(dT) primer and Mo-MLV reverse transcriptase (Invitrogen) with DNAse I (Ambion) treatment for 30 min. The one-tenth of the produced cDNA was amplified by PCR using Taq DNA polymerase (Invitrogen) and two reporter sequence-specific primers. The PCR products were fluorescently labeled by primer extension with 6-arboxyfluorescein (6-FAM) 5'-labeled reporter sequence-specific primer (2 min at 95 C, 20 s at 68 C and 10 min at 72 C) and these products were digested with 5U of HpaI (New England Biolabs) for 2h at 37 C. The fragments were purified using Qiaquick PCR columns (Qiagen), analyzed on an ABI 3130xL genetic analyzer (Applied Biosystems) with peak positions identified by using a set of X-rhodamine (ROX)-labeled MapMarker1000 molecular weight standards (BioVentures). The raw capillary electrophoresis data was processed using Attagraph software (Attagene).
With `Cc1cccc(N)c1N`, the compound was called inactive.
Still for that read-out and setting: the entry for `[As]#[In]` is “inactive”; for `CN(C)[C@@H]1C(=O)C(C(N)=O)=C(O)[C@@]2(O)C(=O)C3=C(O)c4c(O)cccc4[C@@](C)(O)[C@H]3C[C@@H]12` it is “inactive”; for `CN(C)c1ccc(C(=O)c2ccc(N(C)C)cc2)cc1` it is “inactive”.
Same read-out and setting: the entry for `Cn1cc(-c2ccccc2)c(=O)c(-c2cccc(C(F)(F)F)c2)c1` is “inactive”.
Same read-out and setting: the entry for `O=[N+]([O-])c1ccc(Oc2ccc(Cl)cc2Cl)cc1` is “inactive”; for `O=C(Oc1ccc(Br)cc1)N1CCN2CCC1CC2` it is “inactive”; for `CO[C@@H]1[C@H](OC(=O)NC(=O)CCl)CC[C@]2(CO2)[C@H]1[C@@]1(C)O[C@@H]1CC=C(C)C` it is “inactive”.
Take `Clc1ccc(C(c2ccc(Cl)cc2)C(Cl)Cl)cc1`: the compound was classed as inactive.
Still for that read-out and setting: the entry for `Oc1ccc2ccc3cccc4ccc1c2c34` is “inactive”; for `N#CC(Br)(Br)C(N)=O` it is “inactive”; for `OCCOCCO` it is “inactive”.
The same measure, in the same setting: the entry for `c1ccc(NNc2ccccc2)cc1` is “inactive”.
On the same count and under the same terms, the entry for `C=CCc1ccc2c(c1)OCO2` is “inactive”.
Regarding `CCN(CC)CCO`, the outcome was inactive.
Same read-out and setting: the entry for `O=P(OCCCl)(OCCCl)OCCCl` is “inactive”; for `O=C(Nc1ccccc1)c1ccccc1I` it is “inactive”.
Turning to `Nc1cc(Cl)cc(C(=O)O)c1Cl`, the result was inactive.
For the compound `Nc1ccc([N+](=O)[O-])cc1`, the result was inactive.
Regarding `CC(C)(OOC(C)(C)c1ccccc1)c1ccccc1`, the compound was classed as inactive.
On the same count and under the same terms, the entry for `CC(C)COC(=O)c1ccccc1C(=O)OCC(C)C` is “inactive”; for `C[N+](C)(C)CC1CO1` (stereo not given) it is “inactive”.
Still for that read-out and setting: the entry for `Clc1ccc(Cl)c(Cl)c1` is “inactive”; for `CCN(CC)N=O` it is “inactive”; for `Clc1ccccc1Cl` it is “inactive”.
Same read-out and setting: the entry for `COC(=O)Nc1nc2ccccc2[nH]1` is “inactive”.
For the compound `CCOC(=O)[C@]1(c2ccccc2)Oc2ccccc2[C@@H]1N`, the compound was called inactive.
The same measure, in the same setting: the entry for `CN(C)C(=O)Nc1ccc(Cl)cc1` is “inactive”; for `CCC12COCN1COC2` it is “inactive”; for `CCCCC(CC)COC(=O)c1ccc(C(=O)OCC(CC)CCCC)c(C(=O)OCC(CC)CCCC)c1` (stereo not given) it is “inactive”.
As to `COc1cc(C=O)cc2c1[C@H](COC(N)=O)[C@]1(OC(C)=O)ON2C[C@H]2[C@@H]1N2C(C)=O`, the AC50 (usually the midpoint of the concentration-response curve, whichever way the signal moves) was 33.4 µM (active).
On to `CCC(C)c1ccc(O)cc1` (stereo not given), for which the compound was called inactive.
Same read-out and setting: the entry for `CCCSC(=O)N(CCC)CCC` is “inactive”; for `CC(C)N(Cc1ccccc1)C(=O)C(C)(C)C` it is “inactive”; for `CC(C)(C)OOC(=O)c1ccccc1` it is “inactive”.
For the compound `Clc1ccc(C(c2ccc(Cl)cc2)C(Cl)(Cl)Cl)cc1`, the call was inactive.
On the same count and under the same terms, the entry for `c1ccc(N=Nc2ccccc2)cc1` is “inactive”; for `Nc1ccc(Oc2ccc(N)cc2)cc1` it is “inactive”; for `OCCCBr` it is “inactive”.
As to `C[C@]12C=CC3=C4CCC(=O)C=C4CC[C@H]3[C@@H]1CC[C@@H]2O`, the result was inactive.
